# Activity calls are given as the source filed them. Rule for the calls: active = hit-call score of the fitted dose curve at least 0.9, where 1 is the maximum; inactive = score below 0.9.
# Tests used:
# [1] = APR_HepG2_CellCycleArrest_24hr: Apredica 24-hour HepG2 Assay for Cell Cycle Arrest (AID 2282905); conditions: imaging, actives raise or lower the signal;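 note: cell cycle arrest scored as ratio of 2N to 4N nuclear DNA content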
# Procedure, shortened: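 Compounds (0.39 to 200 uM, final DMSO 0.5% v/v) are applied to HepG2 cells for 24 hours; cells are then fixed, permeabilized and nuclei labeled with Hoechst 33342. Automated imaging measures DNA content, and activity is fitted in both directions against DMSO.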
# [2] = APR_HepG2_CellLoss_24hr: Apredica 24-hour HepG2 Assay for Cell Loss (AID 2282908); conditions: high-content imaging;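 for AC50: fit in both directions so a hit may be cell loss or gain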
# Procedure, shortened: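 Nuclear count serves as the viability measure: treated cells are fixed, permeabilized and labelled with Hoechst 33342, and six images per well are analysed to identify valid nuclei. Doses span 0.39–200 uM, and activity in either direction is scored against DMSO.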
# [3] = APR_HepG2_MicrotubuleCSK_24hr: Apredica 24-hour HepG2 Assay for Microtubule CSK Stabilty (AID 2282909); conditions: HepG2 microtubule cytoskeleton imaging, actives raise or lower the signal
# Procedure, shortened: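 Compounds were applied to HepG2 cells for 24 hours across 0.39–200 uM in duplicate, with final DMSO at 0.5% v/v. Fixed, permeabilized cells were labeled for alpha-tubulin and nuclei, and tubulin fluorescence was quantified by imaging, fitted bidirectionally against DMSO.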
# [4] = APR_HepG2_MitoticArrest_24hr: Apredica 24-hour HepG2 Assay for Mitotic Arrest (AID 2282910); conditions: high-content imaging, actives raise or lower the signal
# Procedure, shortened: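 Treatment lasted 24 hr in the human HepG2 line at 0.39–200 uM, solvent held at 0.5% DMSO. Fixed cells were stained with Hoechst 33342 and anti-phospho-histone H3, imaged at 20x, and analysed by gain- or loss-of-signal fitting against DMSO.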
# [5] = APR_HepG2_MitoMembPot_24hr: Apredica 24-hour HepG2 Assay for Mitochondrial Membrane Potential (AID 2282911); conditions: imaging, actives raise or lower the signal
# Procedure, shortened: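 HepG2 human liver cells were exposed 24 hr to compounds at 0.39–200 uM (final DMSO 0.5% v/v) in duplicate. MitoTracker Red CMXRos (250 nM, 30 min) was loaded before formaldehyde fixation; fluorescence was imaged by ArrayScan HCS and fitted bidirectionally versus DMSO.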
# [6] = APR_HepG2_p53Act_24hr: Apredica 24-hour HepG2 Assay for p53 Activation (AID 2282913); conditions: high-content imaging, actives raise or lower the signal;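 note: p53 protein immunofluorescence averaged per cell in HepG2 with Hoechst nuclei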
# Procedure, shortened: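 HepG2 cells exposed 24 hr to compounds at 0.39–200 uM (10 concentrations, duplicate), final DMSO 0.5% v/v. After formaldehyde fixation and Triton permeabilization, p53 was immunolabeled (sheep anti-p53, Cy5 secondary) with Hoechst 33342 nuclear counterstain, then imaged by high-content fluorescence microscopy.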
# [7] = APR_HepG2_CellCycleArrest_72hr: Apredica 72-hour HepG2 Assay for Cell Cycle Arrest (AID 2282914); conditions: high-content imaging, actives raise or lower the signal
# Procedure, shortened: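 HepG2 cells were exposed to compounds at 0.39–200 uM (0.5% v/v DMSO final, duplicates) for 72 hr, fixed in 3.7% formaldehyde, permeabilized and stained with Hoechst 33342. Nuclear DNA content was quantified by high-content imaging; gain or loss of signal was fitted bidirectionally against DMSO.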
# [8] = APR_HepG2_CellLoss_72hr: Apredica 72-hour HepG2 Assay for Cell Loss (AID 2282915); conditions: high-content imaging
# Procedure, shortened: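 HepG2 cells were exposed for 72 hr to compounds at 0.39–200 uM (ten concentrations, duplicate) in 0.5% v/v final DMSO. Nuclei were stained with Hoechst 33342 after 3.7% formaldehyde fixation, imaged at 20x, and counted; fits bidirectional versus DMSO.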
# [9] = APR_HepG2_MitoMass_24hr: Apredica 24-hour HepG2 Assay for Mitochondrial Mass (AID 2282912); conditions: high-content imaging, actives raise or lower the signal
# Procedure, shortened: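 After 24 hr of treatment at 0.39 to 200 uM, HepG2 cells take up 250 nM MitoTracker Red CMXRos for 30 min and are then fixed with 3.7% formaldehyde. Per-well images are quantified, and any change in either direction is scored against solvent.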
smiles,measurement,setting,value
COc1ccc2sc(C(=O)Nc3nnn[nH]3)c(OC(C)C)c2c1,outcome,[1],inactive
same,outcome,[2],inactive
same,outcome,[3],inactive
same,outcome,[4],inactive
same,outcome,[5],inactive
same,outcome,[6],inactive
same,outcome,[7],inactive
same,AC50,[8],39.9 µM (active)
CCOCCO,outcome,[1],inactive
same,outcome,[2],inactive
same,outcome,[3],inactive
same,outcome,[4],inactive
same,outcome,[5],inactive
same,outcome,[6],inactive
same,outcome,[7],inactive
same,outcome,[8],inactive
CCCCCCc1ccc(O)cc1O,AC50,[1],89.8 µM (active)
same,AC50,[2],103 µM (active)
same,outcome,[3],inactive
same,AC50,[4],95.4 µM (active)
same,AC50,[5],46.1 µM (active)
same,AC50,[6],104 µM (active)
same,outcome,[7],inactive
same,AC50,[8],71.5 µM (active)
CC(C)=CCC/C(C)=C\CO,outcome,[1],inactive
same,outcome,[2],inactive
same,outcome,[3],inactive
same,outcome,[4],inactive
same,outcome,[5],inactive
same,outcome,[6],inactive
same,outcome,[7],inactive
same,outcome,[8],inactive
CC(=O)c1ccc2c(c1)[C@H](NC(=O)c1ccc(F)cc1)[C@@H](O)C(C)(C)O2,outcome,[1],inactive
same,outcome,[2],inactive
same,outcome,[3],inactive
same,outcome,[4],inactive
same,outcome,[5],inactive
same,outcome,[6],inactive
same,outcome,[7],inactive
same,outcome,[8],inactive
O=c1[nH]c2ccc(S(=O)CCN3CCC(Cc4ccc(F)cc4)CC3)cc2o1 (stereo not drawn),outcome,[1],inactive
same,outcome,[2],inactive
same,outcome,[3],inactive
same,outcome,[4],inactive
same,outcome,[5],inactive
same,outcome,[9],inactive
same,outcome,[6],inactive
same,AC50,[7],99.9 µM (active)
same,AC50,[8],76.1 µM (active)
COC(=O)CC(=O)OC,outcome,[1],inactive
same,outcome,[2],inactive
same,outcome,[3],inactive
same,outcome,[4],inactive
same,outcome,[5],inactive
same,outcome,[9],inactive
same,outcome,[6],inactive
same,outcome,[7],inactive
same,outcome,[8],inactive
CCCC(=O)OCC,outcome,[1],inactive
same,outcome,[2],inactive
same,outcome,[3],inactive
same,outcome,[4],inactive
same,outcome,[5],inactive
same,outcome,[6],inactive
same,outcome,[7],inactive
same,outcome,[8],inactive
CCn1nc(Cc2ccccc2)cc1C1CCN(C[C@H]2C[C@H](N(C)[C@@H](C(=O)O)C(C)C)C[C@@H]2c2cccc(F)c2)CC1,AC50,[1],46.3 µM (active)
same,outcome,[2],inactive
same,outcome,[3],inactive
same,outcome,[4],inactive
same,outcome,[5],inactive
same,outcome,[6],inactive
same,outcome,[7],inactive
same,AC50,[8],90.9 µM (active)
CN(C)c1ccc(Cc2ccc(N(C)C)cc2)cc1,outcome,[1],inactive
same,outcome,[2],inactive
same,outcome,[3],inactive
same,outcome,[4],inactive
same,AC50,[5],55.9 µM (active)
same,outcome,[9],inactive
same,outcome,[6],inactive
same,AC50,[7],50.8 µM (active)
same,AC50,[8],45.2 µM (active)
CCOc1cccc(-n2cc(C(=O)N3CCN(c4cc(C(=O)O)c5ccccc5c4)CC3)nc2-c2ccc(C)cc2)c1,AC50,[1],97.5 µM (active)
same,AC50,[2],88.3 µM (active)
same,AC50,[3],101 µM (active)
same,AC50,[4],97.5 µM (active)
same,outcome,[5],inactive
same,AC50,[6],99.3 µM (active)
same,AC50,[7],96 µM (active)
same,AC50,[8],81.9 µM (active)
Oc1ccc2c(c1)-c1ccccc1C2,outcome,[1],inactive
same,AC50,[2],100 µM (active)
same,outcome,[3],inactive
same,AC50,[4],116 µM (active)
same,outcome,[5],inactive
same,AC50,[9],111 µM (active)
same,AC50,[6],100 µM (active)
same,AC50,[7],124 µM (active)
same,AC50,[8],86.1 µM (active)
CCCCCCCCO,outcome,[1],inactive
same,outcome,[2],inactive
same,outcome,[3],inactive
same,outcome,[4],inactive
same,outcome,[5],inactive
same,outcome,[6],inactive
same,outcome,[7],inactive
same,outcome,[8],inactive
COCCOCCOCCOC,outcome,[1],inactive
same,outcome,[2],inactive
same,outcome,[3],inactive
same,outcome,[4],inactive
same,outcome,[5],inactive
same,outcome,[6],inactive
same,outcome,[7],inactive
same,outcome,[8],inactive
CNS(=O)(=O)c1cc(C(=O)N2CCC(CCN3C4CCC3CC(n3c(C)nc5ccccc53)C4)(c3cccc(F)c3)CC2)c(Cl)cc1F (stereo not drawn),outcome,[1],inactive
same,AC50,[2],62.9 µM (active)
same,AC50,[3],52 µM (active)
same,AC50,[4],40.9 µM (active)
same,outcome,[5],inactive
same,AC50,[6],72.7 µM (active)
same,AC50,[7],78.9 µM (active)
same,AC50,[8],24 µM (active)
CCOC(=O)c1ccc(C2CCC(NC[C@H](O)COc3ccc(O)c(NS(C)(=O)=O)c3)CC2)cc1 (stereo partly drawn),outcome,[1],inactive
same,AC50,[2],32.3 µM (active)
same,AC50,[3],90.2 µM (active)
same,AC50,[4],27.5 µM (active)
same,AC50,[5],86.9 µM (active)
same,AC50,[6],26.2 µM (active)
same,outcome,[7],inactive
same,AC50,[8],25 µM (active)
CC(C)=CCC/C(C)=C/CO,outcome,[1],inactive
same,outcome,[2],inactive
same,outcome,[3],inactive
same,outcome,[4],inactive
same,outcome,[5],inactive
same,outcome,[9],inactive
same,outcome,[6],inactive
same,outcome,[7],inactive
same,AC50,[8],81.1 µM (active)
CCOC(=O)CC(CC(=O)OCC)(OC(C)=O)C(=O)OCC,outcome,[1],inactive
same,outcome,[2],inactive
same,outcome,[3],inactive
same,outcome,[4],inactive
same,outcome,[5],inactive
same,outcome,[6],inactive
same,AC50,[7],82.1 µM (active)
same,AC50,[8],45.8 µM (active)
CC(C)(O)c1coc(S(=O)(=O)NC(=O)Nc2c3c(cc4c2CCC4)CCC3)c1,outcome,[1],inactive
same,outcome,[2],inactive
same,outcome,[3],inactive
same,outcome,[4],inactive
same,outcome,[5],inactive
same,outcome,[6],inactive
same,outcome,[7],inactive
same,outcome,[8],inactive
CCOC(=O)COc1ccc2c(c1)CC(NCC(O)c1cccc(Cl)c1)CC2 (stereo not drawn),outcome,[1],inactive
same,AC50,[2],84.4 µM (active)
same,outcome,[3],inactive
same,AC50,[4],28.7 µM (active)
same,outcome,[5],inactive
same,AC50,[6],30.6 µM (active)
same,outcome,[7],inactive
same,AC50,[8],71.4 µM (active)
Cc1ccc(C)c(O)c1,outcome,[1],inactive
same,outcome,[2],inactive
same,outcome,[3],inactive
same,outcome,[4],inactive
same,outcome,[5],inactive
same,outcome,[6],inactive
same,outcome,[7],inactive
same,outcome,[8],inactive
CC/C(=C\C(=N/O)C(N)=O)C(C)[N+](=O)[O-] (stereo not drawn),outcome,[1],inactive
same,outcome,[2],inactive
same,outcome,[3],inactive
same,outcome,[4],inactive
same,outcome,[5],inactive
same,outcome,[6],inactive
same,outcome,[7],inactive
same,outcome,[8],inactive
O=C1CCCCCN1,outcome,[1],inactive
same,outcome,[2],inactive
same,outcome,[3],inactive
same,outcome,[4],inactive
same,outcome,[5],inactive
same,outcome,[6],inactive
same,outcome,[7],inactive
same,outcome,[8],inactive
CC(C)CCO,outcome,[1],inactive
same,outcome,[2],inactive
same,outcome,[3],inactive
same,outcome,[4],inactive
same,outcome,[5],inactive
same,outcome,[9],inactive
same,outcome,[6],inactive
same,outcome,[7],inactive
same,outcome,[8],inactive
